Data taken from PubChem BioAssay (NCATS).
Inconclusive results are not listed. A call without a number means that no potency is given here. Unmarked numbers belong to inactive results. The source made the active and inactive calls. The call rests on the fitted dose curve; in most records, active means well fitted curve in the direction sought with a large enough effect; inconclusive means small, poorly fitted or top-dose-only effect, or another doubt; inactive means no such curve, though single readings can be large; an effect the other way counts as inactive or inconclusive. Residues, ends and D or L forms follow the SMILES beside them. *: point of attachment. Cbz = O=C(OCc1ccccc1)*

Columns and labels:
[1] = tested on: Zika virus NS2B-NS3 protease; test: Primary screen GU AMC qHTS for Zika virus inhibitors (AID 1347154); further: nearly all actives have a fitted effect of over 70% in size; further: potency means the concentration at half of the fitted maximal effect
Procedure, shortened: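 Unlinked Zika NS2B hydrophilic domain/NS3 protease domain noncovalent complex (25 nM final) in 10 mM Tris-HCl pH 8.0, 0.01% Tween 20, with AMC peptide substrate. Fluorescence (ex 340, em 450 nm) change over 15 min, room temperature; percent inhibition fitted to 4-parameter Hill equation.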

[2] = Confirmatory screen NINDS Rhodamine qHTS for Zika virus inhibitors (AID 1347161); further: nearly all actives have a fitted effect of over 60% in size; further: potency means the concentration at half of the fitted maximal effect;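 on activity change, negative = inhibition: purified Zika NS2B-NS3 protease with linked NS2B cofactor domain and Rhodamine110 peptide substrate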
Procedure, shortened: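 Purified linked NS2B-NS3 protease (NS2B hydrophilic domain joined to NS3 protease by flexible linker), 25 nM in 10 mM Tris-HCl pH 8.0, 0.01% Tween 20. Compounds titrated, 15 min preincubation at room temperature; 1.5 microM Rhodamine110 substrate, FITC fluorescence change over 15 min.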

[3] = target: Lysine-specific demethylase 5B (Homo sapiens) (UniProt Q9UGL1); test: Optimization screen for KDM5B Histone Demethylases FDH coupled qHTS against the LOPAC library (AID 1347166); conditions: KDM5B demethylation, FDH-coupled NADH fluorescence (FDH is formaldehyde dehydrogenase); at 57.5 µM (top of the series)
Procedure, shortened: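 KDM5BDeltaAP (200nM final) in 50mM HEPES pH 7.5, 0.01% Tween-20 was preincubated with compound for 10 min at room temperature. A substrate mix of 12.5uM H3K4Me3, 25uM a-ketoglutarate, ascorbate, Fe2+, NAD+ and formaldehyde dehydrogenase was then added. NADH fluorescence (340/450 nm) was read initially and after 30 min.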

[4] = Vero cells viability qHTS for Zika virus inhibitors (AID 1347167); further: potency means the concentration at half of the fitted maximal effect
Procedure, shortened: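 To flag cytotoxic protease inhibitors, viability is measured by ATP-dependent luminescence (CellTiter Glo) after cells attached overnight receive compound for 24 to 48 hours in DMEM with 4% FBS.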

[5] = Tertiary RLuc qRT-PCR qHTS assay for Zika virus inhibitors (AID 1347169); further: top concentration of the series differs between compounds; nearly all actives have a fitted effect of over 55% in size
Procedure, shortened: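 Inhibition of ZIKV-RLuc replication in Vero cells, read as Renilla luminescence 1-1.5 hrs after live-cell substrate addition, following 48-72 hrs infection at MOI 1-2 in presence of compound.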

[6] = ZIKV-mCherry secondary qHTS for Zika virus inhibitors (AID 1347158); further: potency means the concentration at half of the fitted maximal effect; on activity change, negative = inhibition: top concentration of the series differs between compounds
Procedure, shortened: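 This orthogonal imaging screen measured ZIKV-mCherry infection of Vero cells exposed to compound, MOI 1, 48-72 h. Percent infection came from segmented nuclei scored mCherry-positive above 3 SD of negative controls.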

[7] = tested on: Zika virus NS2B-NS3 protease (linked); test: 384 well plate NINDS AMC confirmatory qHTS for Zika virus inhibitors (AID 1347163); further: nearly all actives have a fitted effect of over 50% in size; further: potency means the concentration at half of the fitted maximal effect;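 on activity change, negative = inhibition: linked protease at 5 30 or 60 nM final depending on run; fluorescence of AMC released from Ac-VKTGKR-AMC peptide cleaved by the protease; top concentration of the series differs between compounds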
Procedure, shortened: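 Enzyme (5, 30 or 60 nM final) first met test compounds for ~15 min. The AMC-tagged peptide Ac-VKTGKR-AMC followed at 30 microM. Fluorescence was then recorded at 25 min and scaled against no-enzyme and no-inhibitor wells.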

[8] = tested on: Zika virus NS2B-NS3 protease (linked construct); test: 384 well plate NINDS Rhodamine confirmatory qHTS for Zika virus inhibitors (AID 1347164); further: nearly all actives have a fitted effect of over 65% in size; further: potency means the concentration at half of the fitted maximal effect; on activity change, negative = inhibition: top concentration of the series differs between compounds
Procedure, shortened: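 Cleavage of Ac-LKRR-Rhodamine 110 (10 microM final) by linked protease (final 5, 30 or 60 nM) was followed as fluorescence at 485/538 nm after 25 min, room temperature, dark. Compounds preincubated ~15 min.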

[9] = tested on: Zika virus NS2B-NS3 protease (linked construct); test: Primary screen NINDS Rhodamine qHTS for Zika virus inhibitors (AID 1347160); further: nearly all actives have a fitted effect of over 55% in size
Procedure, shortened: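 Each compound, titrated, sat 15 min with 25 nM linked protease before 1.5 microM Rhodamine110 substrate went in. Fluorescence gain over the next 15 min, in pH 8.0 Tris with Tween 20, gave Hill-fitted curves.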

[10] = OV-KATE Cancer Cell Toxicity qHTS against the NCATS CANVASS Library (AID 1347345)
Procedure, shortened: (§1)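 Cells were seeded at 1000 per well, allowed 4 h at 37 degrees C/5% CO2, then pin-treated with an 11-point compound series. After 72 h, viability was read as CellTiter-Glo luminescence following 15min at room temperature.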

[11] = HPAF-II Cancer Cell Toxicity qHTS against the NCATS CANVASS Library (AID 1347346); further: nearly all actives have a fitted effect of over 55% in size
Procedure, shortened: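 Using 1000 HPAF-II cells per well, we titrated compounds over 11 concentrations for 72 h at 37 degrees C/5% CO2, with bortezomib as control. Cell survival was quantified by CellTiter-Glo luminescence.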

[12] = UWB1.289 Cancer Cell Toxicity qHTS against the NCATS CANVASS Library (AID 1347347); conditions: outcome: dose series up to 38.3 µM; further: nearly all actives have a fitted effect of over 60% in size
Procedure, shortened: as §1

[13] = OV-SAHO Cancer Cell Toxicity qHTS against the NCATS CANVASS Library (AID 1347348); further: nearly all actives have a fitted effect of over 55% in size
Procedure, shortened: as §1

[14] = Panc-1005 Cancer Cell Toxicity qHTS against the NCATS CANVASS Library (AID 1347349); further: nearly all actives have a fitted effect of over 60% in size
Procedure, shortened: as §1

[15] = SW1088 Cancer Cell Toxicity qHTS against the NCATS CANVASS Library (AID 1347350); conditions: outcome: dose series up to 76 µM; further: nearly all actives have a fitted effect of over 75% in size
Procedure, shortened: as §1

[16] = U-118MG Cancer Cell Toxicity qHTS against the NCATS CANVASS Library (AID 1347351)
Procedure, shortened: as §1

[17] = COV-362 Cancer Cell Toxicity qHTS against the NCATS CANVASS Library (AID 1347352)
Procedure, shortened: (§2)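 Using an ATP-based luminescent reagent after three days of treatment, toxicity is scored across an eleven-concentration range in wells holding 1000 cells each.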

[18] = A2780 Cisplatin Sensitive Ovarian Cancer Cell Toxicity qHTS against the NCATS CANVASS Library (AID 1347353); conditions: A2780 ovarian cancer viability, ATPLite luminescence, 72 h; at 91.4 µM (top of the series) unless noted; further: nearly all actives have a fitted effect of over 60% in size
Procedure, shortened: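 Quantitative HTS format: eleven compound concentrations applied to pre-seeded cells, 72 h incubation at 37 °C, then ATP detection by luminescence.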

[19] = UWB1.289-WTBRCA1 Cancer Cell Toxicity qHTS against the NCATS CANVASS Library (AID 1347354); conditions: UWB1.289-WTBRCA1 viability, CellTiter-Glo luminescence, 72 h; at 76 µM (top of the series) unless noted
Procedure, shortened: as §2

[20] = Confirmatory screen GU Rhodamine qHTS for Zika virus inhibitors qHTS (AID 1347157); further: potency means the concentration at half of the fitted maximal effect; nearly all actives have a fitted effect of over 70% in size
Procedure, shortened: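 Unlinked NS2B/NS3, 25 nM; Rhod110 peptide, 1.5 microM; compounds, up to 114 microM. Reaction run 15 min at RT in 10 mM Tris-HCl pH 8.0, 0.01% Tween 20; kinetic fluorescence change fitted with a 4-parameter Hill model.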

Chain of Lysine-specific demethylase 5B (Homo sapiens) (Q9UGL1 whole entry, looked up): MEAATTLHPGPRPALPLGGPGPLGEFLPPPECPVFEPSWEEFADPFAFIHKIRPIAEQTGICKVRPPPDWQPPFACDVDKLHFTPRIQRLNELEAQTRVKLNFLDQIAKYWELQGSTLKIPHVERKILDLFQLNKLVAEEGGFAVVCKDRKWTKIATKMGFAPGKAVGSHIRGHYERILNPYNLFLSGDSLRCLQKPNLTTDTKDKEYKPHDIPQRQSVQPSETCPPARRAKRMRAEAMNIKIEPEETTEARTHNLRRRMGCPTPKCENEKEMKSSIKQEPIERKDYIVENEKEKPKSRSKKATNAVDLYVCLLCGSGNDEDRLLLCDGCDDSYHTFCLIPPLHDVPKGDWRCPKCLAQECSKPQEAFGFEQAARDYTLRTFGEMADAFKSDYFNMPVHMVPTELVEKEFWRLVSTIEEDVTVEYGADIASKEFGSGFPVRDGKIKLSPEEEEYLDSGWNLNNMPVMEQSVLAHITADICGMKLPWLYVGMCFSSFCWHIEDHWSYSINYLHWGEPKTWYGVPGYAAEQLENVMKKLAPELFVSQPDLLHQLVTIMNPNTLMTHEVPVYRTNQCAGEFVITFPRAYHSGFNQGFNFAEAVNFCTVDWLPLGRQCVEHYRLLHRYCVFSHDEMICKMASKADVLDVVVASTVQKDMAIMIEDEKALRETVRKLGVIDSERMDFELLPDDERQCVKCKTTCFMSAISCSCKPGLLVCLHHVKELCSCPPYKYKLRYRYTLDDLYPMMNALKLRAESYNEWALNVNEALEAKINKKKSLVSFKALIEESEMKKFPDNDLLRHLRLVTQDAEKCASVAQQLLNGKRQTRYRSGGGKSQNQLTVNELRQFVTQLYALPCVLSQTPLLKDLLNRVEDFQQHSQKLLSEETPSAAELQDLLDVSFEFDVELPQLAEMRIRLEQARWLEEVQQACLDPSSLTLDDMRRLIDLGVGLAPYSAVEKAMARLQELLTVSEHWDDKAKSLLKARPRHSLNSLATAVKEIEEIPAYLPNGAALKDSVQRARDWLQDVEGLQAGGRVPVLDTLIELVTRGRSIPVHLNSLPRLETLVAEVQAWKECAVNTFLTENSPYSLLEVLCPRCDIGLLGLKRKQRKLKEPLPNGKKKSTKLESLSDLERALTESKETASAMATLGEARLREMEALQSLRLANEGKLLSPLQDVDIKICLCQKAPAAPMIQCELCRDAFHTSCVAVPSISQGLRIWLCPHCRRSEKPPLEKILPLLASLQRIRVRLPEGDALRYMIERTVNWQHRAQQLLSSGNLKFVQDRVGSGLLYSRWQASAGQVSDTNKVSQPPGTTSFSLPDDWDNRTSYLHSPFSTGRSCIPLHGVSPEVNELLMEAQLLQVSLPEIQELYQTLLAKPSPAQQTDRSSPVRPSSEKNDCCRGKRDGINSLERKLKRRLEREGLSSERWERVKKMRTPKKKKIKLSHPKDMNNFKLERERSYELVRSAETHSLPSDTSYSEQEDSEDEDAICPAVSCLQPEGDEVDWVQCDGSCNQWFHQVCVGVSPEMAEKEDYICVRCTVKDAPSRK

O=c1[nH]c(=O)c2nc3ccccc3nc2[nH]1
Potency [1]: inactive

NC(=Nc1ccccc1)NC(=O)c1nc(Cl)c(N)nc1N
Potency [1]: inactive

COc1ccccc1N1CCN(CCCNc2c(C)c(=O)n(C)c(=O)n2C)CC1
Potency [1]: inactive
Potency [2]: inactive
activity, negative = inhibition [3]: -1.72%
Potency [4]: inactive
Potency [5]: inactive

CCCCCCN(CCCCCC)C(=O)Cc1c(-c2ccc(F)cc2)[nH]c2ccccc12
Potency [1]: inactive

O=c1ccn([C@@H]2O[C@H](COP(=O)(O)OP(=O)(O)O)[C@@H](O)[C@H]2O)c(=O)[nH]1
Potency [1]: inactive

CC(C)[C@H](NC(=O)OCc1ccccc1)C(=O)N[C@H](C=O)Cc1ccccc1 (Cbz-Val-Phe-aldehyde)
Potency [1]: inactive
activity, negative = inhibition [3]: 6.73%

NS(=O)(=O)c1cccc2c1c([N+](=O)[O-])cc1nc(O)c(O)nc12
Potency [1]: inactive

C/C(=C\c1ccc(C(=O)O)cc1)c1ccc2c(c1)C(C)(C)CCC2(C)C
Potency [1]: inactive
Potency [6]: 7.94 µM (active)
Potency [2]: 1.56 µM (active)
Potency [7]: inactive
Potency [8]: inactive
Potency [4]: inactive

CCCCCCCC/C=C\CCCCCCCC(=O)NCCc1ccc(O)c(O)c1
Potency [1]: 16.8 µM (active)
Potency [2]: 19.6 µM (active)
Potency [7]: 1.12 µM (active)
Potency [8]: 3.16 µM (active)
activity, negative = inhibition [3]: -22.3%
Potency [4]: 8.27 µM (active)

C#CCn1c(=O)c2c(ncn2C)n(C)c1=O
Potency [1]: inactive

CCCN(CCc1ccccc1)C1CCc2c(O)cccc2C1 (centres undefined)
Potency [1]: inactive
activity, negative = inhibition [3]: -0.152%

c1ccc2nc(C3=NCCN3)ccc2c1
Potency [1]: inactive

CNc1cc(NS(=O)(=O)c2ccc(N)cc2)nc(NC)n1
Potency [1]: inactive

CC(=O)NCCc1c[nH]c2ccc(O)cc12
Potency [1]: inactive
outcome [9]: inactive
activity, negative = inhibition [3]: -23.2%
outcome [10]: inactive
outcome [11]: inactive
outcome [12]: inactive
outcome [13]: inactive
outcome [14]: inactive
outcome [15]: inactive
outcome [16]: inactive
outcome [17]: inactive
outcome [18]: inactive [at 46.1 µM]
outcome [19]: inactive [at 38.3 µM]

N[C@@H](CS(=O)O)C(=O)O
Potency [1]: inactive

O=C1Nc2ccc(I)cc2/C1=C/c1cc(Br)c(O)c(Br)c1
Potency [1]: inactive
Potency [7]: 89.1 µM (active)
Potency [8]: 2.51 µM (active)
activity, negative = inhibition [3]: -25%

Cn1cc(C(=O)OCC2CCN(CCNS(C)(=O)=O)CC2)c2ccccc21
Potency [1]: inactive

NC1(C(=O)O)CCc2cc(C(=O)O)ccc21 (centres undefined)
Potency [1]: inactive

CC(C)(CO)Cc1cc(C(C)(C)C)c(O)c(C(C)(C)C)c1
Potency [1]: inactive

Cc1nc(N=Nc2ccc(S(=O)(=O)O)cc2S(=O)(=O)O)c(COP(=O)(O)O)c(C=O)c1O
Potency [1]: inactive
Potency [20]: 7.94 µM (active)
Potency [6]: inactive
Potency [7]: 39.8 µM (active)
Potency [8]: 3.98 µM (active)
activity, negative = inhibition [3]: -11.6%
activity change, negative = inhibition [5]: 33.6% [at 5.25 µM]

NC[C@@H]1O[C@H](c2ccccc2)Cc2c1ccc(O)c2O
Potency [1]: inactive

NCCNS(=O)(=O)c1cccc2c(Cl)cccc12
Potency [1]: inactive
activity, negative = inhibition [3]: -9.52%

CC(C)(C)NCC(O)COc1cccc2[nH]c(=O)[nH]c12 (centres undefined)
Potency [1]: inactive
activity, negative = inhibition [3]: -6.87%

CC1=C(/C=C/C(C)=C/C=C/C(C)=C\C(=O)O)C(C)(C)CCC1
Potency [1]: inactive
activity, negative = inhibition [3]: -15.4%

COc1ccccc1N1CCN(CCCCN2C(=O)c3ccccc3C2=O)CC1
Potency [1]: inactive
activity, negative = inhibition [3]: -4.4%

CCn1c(=O)[nH]c2cc(Cl)c(Cl)cc21
Potency [1]: inactive
activity, negative = inhibition [3]: -0.178%

NC(N)=NC(N)=Nc1cccc(Cl)c1
Potency [1]: inactive
activity, negative = inhibition [3]: -3.11%

CCCCCC[C@@H]([C@@H](C)O)n1cnc2c(N)ncnc21
Potency [1]: inactive
activity, negative = inhibition [3]: -6.57%

NCCCNCCCCNCCCN
Potency [1]: inactive
activity, negative = inhibition [3]: -4.41%

NC1C=CC=C(C(=O)O)C1 (centres undefined)
Potency [1]: inactive
activity, negative = inhibition [3]: -9.6%

CCSC(=N)N
Potency [1]: inactive
activity, negative = inhibition [3]: -5.42%

CC1CNCCN1S(=O)(=O)c1cccc2cnccc12 (centres undefined)
Potency [1]: inactive
activity, negative = inhibition [3]: -12.8%

O=[N+]([O-])c1cccc2c(Br)[nH]nc12
Potency [1]: inactive
activity, negative = inhibition [3]: -1.9%

CCCn1c(=O)c2c(ncn2C)n(CCC)c1=O
Potency [1]: inactive
activity, negative = inhibition [3]: -2.62%

NC/C=C\C(=O)O
Potency [1]: inactive
activity, negative = inhibition [3]: 3.97%

NC(N)=NC(N)=Nc1ccccc1
Potency [1]: inactive
activity, negative = inhibition [3]: -3.27%

CC(=O)NNC(=O)N1Cc2ccccc2Oc2ccc(Cl)cc21
Potency [1]: inactive
activity, negative = inhibition [3]: -5.14%

COc1ccc(CCN(C)CCc2ccc(OC)c(OC)c2)cc1OC
Potency [1]: inactive
activity, negative = inhibition [3]: 3.09%

CN1CCc2cc(Cl)c(O)cc2[C@@H](c2ccccc2)C1
Potency [1]: inactive
activity, negative = inhibition [3]: -3.21%

COc1cc(C(O)C(=O)O)ccc1O (centres undefined)
Potency [1]: inactive
activity, negative = inhibition [3]: -6.83%

O=C(O)C1=CCCN(CCON=C(c2ccccc2)c2ccccc2)C1
Potency [1]: inactive
activity, negative = inhibition [3]: 1.04%

O=C(O)c1ccccc1Nc1ccccc1
Potency [1]: inactive
activity, negative = inhibition [3]: -9.73%

CC(C)NC[C@H](O)COc1ccc(CC(N)=O)cc1
Potency [1]: inactive
activity, negative = inhibition [3]: -2.87%

CC(=O)N[C@@H](Cc1c[nH]c2ccccc12)C(=O)OCc1cc(C(F)(F)F)cc(C(F)(F)F)c1
Potency [1]: inactive
activity, negative = inhibition [3]: -9.61%
